Sampled rows, rich in hits. Any-hit rate of the full collection: about 3.1%.
Rtt109 Vps75: blocks Candida albicans Rtt109/Vps75 acetyltransferase activity | Q5AAJ8 | purified Rtt109/Vps75, ThioGlo CoA-SH fluorescence, 4 h | inhibition, % at 34.9 µM | 0.16% of 330,000 active;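 active means inhibition of at least 50% in every replicate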
Target sequence (Q5AAJ8 whole entry, looked up): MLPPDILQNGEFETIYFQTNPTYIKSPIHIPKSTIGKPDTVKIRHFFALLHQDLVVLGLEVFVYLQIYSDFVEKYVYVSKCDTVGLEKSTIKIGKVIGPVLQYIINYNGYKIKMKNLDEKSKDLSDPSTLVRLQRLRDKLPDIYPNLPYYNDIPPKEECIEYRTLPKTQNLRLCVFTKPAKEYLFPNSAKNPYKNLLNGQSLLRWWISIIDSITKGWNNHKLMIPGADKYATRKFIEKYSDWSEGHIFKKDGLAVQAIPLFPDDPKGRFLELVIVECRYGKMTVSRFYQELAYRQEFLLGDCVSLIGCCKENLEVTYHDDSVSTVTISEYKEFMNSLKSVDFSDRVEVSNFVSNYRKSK
C2C12 statin: suppressors of simvastatin-induced myotoxicity in C2C12 myotubes; 0.78% of 330,000 active; ATP luminescence, 48 h; scaled: DMSO 0, geranylgeraniol control 100; rescue of ATP level, % at 7.49 µM;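 active means mean ATP rescue above about 67%, or every replicate alone reaching that limit, limit read from the data, passing the limit was not always enough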;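 further: myotubes were challenged with 10 µM simvastatin during compound exposure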
MITF TRPM1 HTS: MITF TRPM1 promoter activation in melanoma cells. activation, % at 12.5 µM. AID 588334. SK-MEL-5 TRPM1-promoter luciferase, 24 h; % of positive control, neutral wells = 0. 0.75% of 300,000 active;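 active means mean activation of at least 80% with every replicate also reaching 80%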;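 further: 0% = neutral control wells and 100% = parthenolide positive control wells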
Wnt bcat act: activators of Wnt/beta-catenin signaling; Wnt/beta-catenin reporter cell assay, activator, plate reader; activation, % at 9.35 µM; 1.2% of 300,000 active; in the data active means activation above about 30%, passing the limit was not always enough;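 further: 0% = neutral control wells and 100% = positive control wells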
esBAF inh: blocks esBAF chromatin remodeling in mouse ES cells; Bmi1-luciferase knock-in reporter, 24 h; 100% = twice the neutral-well signal; reporter increase, % at 12.5 µM; 2% of 350,000 active; AID 602393; in the data active means activation above about 40%;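 further: 0% = median of the plate's neutral control wells and 100% = double that signal; a rise in the Bmi1 reporter signal indicates esBAF inhibition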
Starred values were filed as active, the others as inactive.

What do the screens show for `O=C(C[C@H]1C=C[C@H](NC(=O)NC2CCCCC2)[C@H](CO)O1)NCc1ccc(F)cc1`?
C2C12 statin: 5.7; esBAF inh: 2.3

How did Cn1ccsc1=NC(=O)c1ccc(S(C)(=O)=O)c([N+](=O)[O-])c1 do in these assays?
Rtt109 Vps75: 1.7; MITF TRPM1 HTS: -18.7; Wnt bcat act: 2.8

What do the screens show for `COc1ccccc1-c1noc(-c2ccncc2)n1`?
Rtt109 Vps75: -6.0; C2C12 statin: 112.0*; MITF TRPM1 HTS: 34.6; Wnt bcat act: 0.4; esBAF inh: 45.8*

Results for Cc1ccccc1/C(N)=N/OC(=O)/C=C/c1ccccc1 ?
Rtt109 Vps75: -2.2; C2C12 statin: -4.5; MITF TRPM1 HTS: 58.1; Wnt bcat act: 77.1*; esBAF inh: 38.3

What do the screens show for `Cc1noc(C)c1NC(=O)N(C)C[C@@H]1Oc2ccc(NS(C)(=O)=O)cc2CC(=O)N([C@@H](C)CO)C[C@@H]1C`?
C2C12 statin: -20.1; esBAF inh: 4.1

How did COc1cc(C)ccc1OCc1cc(C(=O)N2CCC(c3ccc(F)cc3)C2)no1 (stereo not given) do in these assays?
Rtt109 Vps75: 2.0; C2C12 statin: -2.4; MITF TRPM1 HTS: 82.2*; Wnt bcat act: 40.9*; esBAF inh: 81.7*

What do the screens show for `CCc1nnc(NS(=O)(=O)c2ccc(NC(=O)c3cccc(Cl)c3)cc2)s1`?
Rtt109 Vps75: 15.0; C2C12 statin: 3.9; MITF TRPM1 HTS: 109.5*; Wnt bcat act: -1.4; esBAF inh: -12.1

Results for C[C@H]1CCCCO[C@@H](CN(C)C(=O)NC2CCCCC2)[C@@H](C)CN([C@@H](C)CO)C(=O)c2cc(NS(=O)(=O)c3ccc(F)cc3)ccc2O1 ?
esBAF inh: 2.2

Results for O=C(O)COc1c(-c2ccccc2)oc2ccccc2c1=O ?
Rtt109 Vps75: 2.8; C2C12 statin: 74.7*; MITF TRPM1 HTS: 4.2; esBAF inh: -6.9

Results for C[C@@H]1CCCCO[C@@H](CN(C)Cc2ccc(C(F)(F)F)cc2)[C@H](C)CN([C@@H](C)CO)C(=O)c2cc(NC(=O)Nc3ccc4c(c3)OCO4)ccc2O1 ?
esBAF inh: 7.4

Results for Cc1ccnc(SCC(=O)c2ccc(Br)cc2)c1C#N ?
Rtt109 Vps75: -1.0; MITF TRPM1 HTS: 57.2; Wnt bcat act: 42.0*

What do the screens show for `CC(=O)Nc1cccc(C(=O)OCC(=O)c2ccccc2Cl)c1`?
Rtt109 Vps75: 3.9; MITF TRPM1 HTS: 52.1; Wnt bcat act: 46.7*

What do the screens show for `COc1ccccc1C(=O)Nc1nc2ccc(S(C)(=O)=O)cc2s1`?
Rtt109 Vps75: -5.3; C2C12 statin: -11.7; MITF TRPM1 HTS: 59.7; esBAF inh: 48.8*

How did CCOC(=O)C1(Cc2cccc(OC)c2)CCCN(S(=O)(=O)CC)C1 (stereo not given) do in these assays?
Rtt109 Vps75: -0.6; C2C12 statin: 7.7; Wnt bcat act: -0.4; esBAF inh: -7.0

Results for C[C@@H]1CN([C@H](C)CO)S(=O)(=O)c2ccc(C3=CCCCC3)cc2O[C@@H]1CN(C)S(=O)(=O)c1cn(C)cn1 ?
C2C12 statin: -25.6; esBAF inh: 1.8

How did Cc1noc(C)c1NC(=O)Nc1ccc2c(c1)CC(=O)N([C@@H](C)CO)C[C@@H](C)[C@H](CN(C)Cc1ccncc1)O2 do in these assays?
C2C12 statin: -11.3; esBAF inh: 1.8

Results for C[C@@H]1CCCCO[C@H](CN(C)C(=O)Nc2ccccc2)[C@@H](C)CN([C@H](C)CO)C(=O)c2cc(NC(=O)c3ccccc3)ccc2O1 ?
esBAF inh: 0.5

Results for COc1ccc(S(=O)(=O)Nc2ccc3c(c2)C(=O)N([C@@H](C)CO)C[C@H](C)[C@@H](CN(C)C(=O)NC2CCCCC2)O3)cc1 ?
C2C12 statin: 15.9; esBAF inh: -3.4

How did COc1ccc(-c2coc3cc(O[C@@H]4O[C@H](CO)[C@@H](O)[C@H](O)[C@H]4O)ccc3c2=O)cc1 do in these assays?
Rtt109 Vps75: 2.7; C2C12 statin: -6.3; MITF TRPM1 HTS: 56.8; Wnt bcat act: inconclusive; esBAF inh: 63.7*

What do the screens show for `Cc1ccn2c(=O)nc(SCC(=O)c3ccc(Cl)cc3)nc2c1`?
Rtt109 Vps75: -1.3; MITF TRPM1 HTS: 13.5; Wnt bcat act: 7.1

Results for Cc1ccc(NC(=O)c2cncc(Br)c2)nc1 ?
Rtt109 Vps75: 3.1; C2C12 statin: -6.3; MITF TRPM1 HTS: 40.2; Wnt bcat act: 25.4; esBAF inh: 36.9

Results for CNC[C@H]1OCCCC[C@@H](C)Oc2ccc(NC(=O)c3ccccc3)cc2C(=O)N([C@@H](C)CO)C[C@@H]1C ?
C2C12 statin: 4.6; esBAF inh: -7.6

What do the screens show for `C[C@@H]1CN([C@@H](C)CO)C(=O)c2cc(C#CCN(C)C)cnc2O[C@@H]1CN(C)C(=O)c1cccnc1`?
C2C12 statin: 8.0; esBAF inh: -3.9

What do the screens show for `COc1ccc(/C=C/c2nc(-c3ccccc3O)n[nH]2)cc1OC`?
Rtt109 Vps75: -0.9; C2C12 statin: -4.3; MITF TRPM1 HTS: 142.8*; Wnt bcat act: 24.2; esBAF inh: 61.8*

What do the screens show for `C[C@H](CO)N1C[C@H](C)[C@H](CN(C)C(=O)NC2CCCC2)Oc2cc(/C=C/c3ccccc3)ccc2S1(=O)=O`?
C2C12 statin: 11.3; esBAF inh: 4.0

How did Cc1noc(C)c1S(=O)(=O)N(C)C[C@@H]1Oc2c(NC(=O)C3CCOCC3)cccc2C(=O)N([C@@H](C)CO)C[C@@H]1C do in these assays?
C2C12 statin: 33.4; esBAF inh: -3.5

What do the screens show for `Cc1ccc(NC(=S)c2ccc(N(C)C)cc2)cc1`?
Rtt109 Vps75: -8.6; C2C12 statin: -9.0; MITF TRPM1 HTS: 14.5; Wnt bcat act: 45.6*; esBAF inh: -16.2

How did CCC(/C=C1\Sc2ccc(OC)cc2N1CC)=C\c1sc2ccc(OC)cc2[n+]1CCCS(=O)(=O)[O-] do in these assays?
Rtt109 Vps75: inconclusive; MITF TRPM1 HTS: -52.8; Wnt bcat act: -1.5

What do the screens show for `Cc1ccc(-n2nc3c(n2)/C(=N/O)CC/C3=N\O)cc1`?
Rtt109 Vps75: -1.1; C2C12 statin: -55.2; MITF TRPM1 HTS: 24.5; Wnt bcat act: 42.6*; esBAF inh: 20.6

How did O=C(Cc1cccnc1)N[C@H]1CC[C@@H](CCn2cc(Cc3ccccc3)nn2)O[C@@H]1CO do in these assays?
C2C12 statin: 6.1; esBAF inh: -1.5

How did COCC(=O)Nc1ccc2c(c1)[C@H]1C[C@H](CC(=O)NCCN3CCCCC3)O[C@H](CO)[C@H]1O2 do in these assays?
C2C12 statin: -1.9; esBAF inh: -4.1

How did O=C(NC1CCCC1)c1cc(-c2ccc(Cl)cc2)on1 do in these assays?
Rtt109 Vps75: -9.9; C2C12 statin: 4.4; MITF TRPM1 HTS: 132.1*; Wnt bcat act: 30.3*; esBAF inh: 43.8*

What do the screens show for `CC(=O)Nc1ccc(NC(=O)c2cccc(S(=O)(=O)N3CCCCCC3)c2)cc1`?
Rtt109 Vps75: 10.5; C2C12 statin: -12.7; MITF TRPM1 HTS: 19.0; Wnt bcat act: -9.4; esBAF inh: 3.7

How did O=C(C[C@H]1CC[C@@H]2[C@H](COC[C@H](O)CN2C(=O)Nc2ccc3c(c2)OCO3)O1)N1CCN(c2ccccc2)CC1 do in these assays?
C2C12 statin: -18.8; esBAF inh: -14.0

Results for Oc1c(C2=NCCNC(C(F)(F)F)=C2)ccc2ccccc12 ?
Rtt109 Vps75: 13.3; MITF TRPM1 HTS: 87.0*; Wnt bcat act: -0.9

Bioassay records deposited in PubChem BioAssay by Broad Institute.
